Biological target: AgAbp1
Test: SPOT peptide array binding signal intensity (averaged, normalized) (arbitrary units (background-subtracted, floor 0; scale differs between SH3 domains)); higher = stronger binding of the SH3 domain to the peptide
How it was run: (§1)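 E. coli BL21(DE3) was used to express GST-fused SH3 domains from four yeast species, which were then purified on glutathione Sepharose. These were incubated at 10 μg/ml in TBS-based blocking buffer overnight at 4°C on cellulose membranes carrying synthetic 15-mer peptides, in which cysteines were replaced by serines. Binding signal is the replicate average of normalized, background-subtracted spot intensity, in arbitrary units that differ between domains.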

Row | Binder | SPOT peptide array binding signal intensity
1 | GKLKHIPRRPYEIER | 3.5

Biological target: AgBbc1
Test: as above
How it was run: as §1

Row | Binder | SPOT peptide array binding signal intensity
2 | GKLKHIPRRPYEIER | 102

Biological target: AgBem1-D1
Test: as above
How it was run: as §1

Row | Binder | SPOT peptide array binding signal intensity
3 | GKLKHIPRRPYEIER | 14

Biological target: AgBzz1-D1
Test: as above
How it was run: as §1

Row | Binder | SPOT peptide array binding signal intensity
4 | GKLKHIPRRPYEIER | 11

Biological target: AgBzz1-D2
Test: as above
How it was run: as §1

Row | Binder | SPOT peptide array binding signal intensity
5 | GKLKHIPRRPYEIER | 10.5

Biological target: AgCyk3
Test: as above
How it was run: as §1

Row | Binder | SPOT peptide array binding signal intensity
6 | GKLKHIPRRPYEIER | 1.5

Biological target: AgFus1
Test: as above
How it was run: as §1

Row | Binder | SPOT peptide array binding signal intensity
7 | GKLKHIPRRPYEIER | 10

Biological target: AgHof1
Test: as above
How it was run: as §1

Row | Binder | SPOT peptide array binding signal intensity
8 | GKLKHIPRRPYEIER | 5.5

Biological target: AgHse1
Test: as above
How it was run: as §1

Row | Binder | SPOT peptide array binding signal intensity
9 | GKLKHIPRRPYEIER | ≤ 0

Biological target: AgLsb1
Test: as above
How it was run: as §1

Row | Binder | SPOT peptide array binding signal intensity
10 | GKLKHIPRRPYEIER | 1

Biological target: AgLsb4
Test: as above
How it was run: as §1

Row | Binder | SPOT peptide array binding signal intensity
11 | GKLKHIPRRPYEIER | 12

Biological target: AgMyo5
Test: as above
How it was run: as §1

Row | Binder | SPOT peptide array binding signal intensity
12 | GKLKHIPRRPYEIER | 0.25

Biological target: AgNbp2
Test: as above
How it was run: as §1

Row | Binder | SPOT peptide array binding signal intensity
13 | GKLKHIPRRPYEIER | ≤ 0

Biological target: AgRvs167
Test: as above
How it was run: as §1

Row | Binder | SPOT peptide array binding signal intensity
14 | GKLKHIPRRPYEIER | 1.83

Biological target: AgSho1
Test: as above
How it was run: as §1

Row | Binder | SPOT peptide array binding signal intensity
15 | GKLKHIPRRPYEIER | ≤ 0

Biological target: AgSla1-D1-D2
Test: as above
How it was run: as §1

Row | Binder | SPOT peptide array binding signal intensity
16 | GKLKHIPRRPYEIER | ≤ 0

Biological target: AgSla1-D3
Test: as above
How it was run: as §1

Row | Binder | SPOT peptide array binding signal intensity
17 | GKLKHIPRRPYEIER | 0.75

Biological target: CaAbp1-D1
Test: as above
How it was run: as §1

Row | Binder | SPOT peptide array binding signal intensity
18 | GKLKHIPRRPYEIER | 129

Biological target: CaAbp1-D2
Test: as above
How it was run: as §1

Row | Binder | SPOT peptide array binding signal intensity
19 | GKLKHIPRRPYEIER | 1

Biological target: CaBbc1
Test: as above
How it was run: as §1

Row | Binder | SPOT peptide array binding signal intensity
20 | GKLKHIPRRPYEIER | 552

Biological target: CaBem1-D1
Test: as above
How it was run: as §1

Row | Binder | SPOT peptide array binding signal intensity
21 | GKLKHIPRRPYEIER | 5

Biological target: CaBzz1-D1
Test: as above
How it was run: as §1

Row | Binder | SPOT peptide array binding signal intensity
22 | GKLKHIPRRPYEIER | 116

Biological target: CaBzz1-D2
Test: as above
How it was run: as §1

Row | Binder | SPOT peptide array binding signal intensity
23 | GKLKHIPRRPYEIER | 67.5

Biological target: CaCyk3
Test: as above
How it was run: as §1

Row | Binder | SPOT peptide array binding signal intensity
24 | GKLKHIPRRPYEIER | 67.5

Biological target: CaFus1
Test: as above
How it was run: as §1

Row | Binder | SPOT peptide array binding signal intensity
25 | GKLKHIPRRPYEIER | ≤ 0

Biological target: CaHof1
Test: as above
How it was run: as §1

Row | Binder | SPOT peptide array binding signal intensity
26 | GKLKHIPRRPYEIER | ≤ 0

Biological target: CaHse1
Test: as above
How it was run: as §1

Row | Binder | SPOT peptide array binding signal intensity
27 | GKLKHIPRRPYEIER | 1.5

Biological target: CaLsb1
Test: as above
How it was run: as §1

Row | Binder | SPOT peptide array binding signal intensity
28 | GKLKHIPRRPYEIER | ≤ 0

Biological target: CaLsb4
Test: as above
How it was run: as §1

Row | Binder | SPOT peptide array binding signal intensity
29 | GKLKHIPRRPYEIER | 40

Biological target: CaMyo5
Test: as above
How it was run: as §1

Row | Binder | SPOT peptide array binding signal intensity
30 | GKLKHIPRRPYEIER | ≤ 0

Biological target: CaNbp2
Test: as above
How it was run: as §1

Row | Binder | SPOT peptide array binding signal intensity
31 | GKLKHIPRRPYEIER | ≤ 0

Biological target: CaRvs167
Test: as above
How it was run: as §1

Row | Binder | SPOT peptide array binding signal intensity
32 | GKLKHIPRRPYEIER | 2.83

Biological target: CaRvs167-3
Test: as above
How it was run: as §1

Row | Binder | SPOT peptide array binding signal intensity
33 | GKLKHIPRRPYEIER | ≤ 0

Biological target: CaSho1
Test: as above
How it was run: as §1

Row | Binder | SPOT peptide array binding signal intensity
34 | GKLKHIPRRPYEIER | ≤ 0

Biological target: CaSla1-D1-D2
Test: as above
How it was run: as §1

Row | Binder | SPOT peptide array binding signal intensity
35 | GKLKHIPRRPYEIER | ≤ 0

Biological target: CaSla1-D3
Test: as above
How it was run: as §1

Row | Binder | SPOT peptide array binding signal intensity
36 | GKLKHIPRRPYEIER | ≤ 0

Biological target: ScAbp1
Test: as above
How it was run: as §1

Row | Binder | SPOT peptide array binding signal intensity
37 | GKLKHIPRRPYEIER | 7

Reference: the supplement of paper PMC4466140
